From PubChem
Choline anaer gr = blocks anaerobic gram-negative growth on choline. calls only. 55,000 compounds, 0.2% hits. Gram-negative bacterium anaerobic choline minimal medium, absorbance growth; active compounds read low; call rule not given here
Active calls of the source: *; i = inactive; + = active, no number; ! = repeats disagree. This excerpt belongs to a sample that is enriched for hits.

SMILES | Choline anaer gr
CO/N=C(\C(=O)N[C@@H]1C(=O)N2C(C(=O)[O-])=C(C[N+]3(C)CCCC3)CS[C@H]12)c1csc(N)n1 | +
O=C1COc2cc(S(=O)(=O)N3CCCC(C(=O)NC4CCCC4)C3)c(Cl)cc2N1 (stereo not drawn) | i
O=C(c1coc(-c2ccccc2)n1)N1CCCN(Cc2noc(-c3ccccc3)n2)CC1 | i
CN1CCN(CCc2ccc(Cl)c(Cl)c2)CC1 | +
COCC1=C(C(=O)OC(C)OC(=O)OC(C)C)N2C(=O)C(NC(=O)C(=NOC)c3csc(N)n3)C2SC1 (stereo not drawn) | i
CCc1nc(OCC(=O)Nc2cc(C)cc(C)c2)c2ccccc2n1 | i
O=C1CCCC2=C1C(c1ccccc1)N(C(=O)c1ccccc1)c1ccccc1N2 (stereo not drawn) | i
O=C1CCCN1CCCNc1nc(C2CC2)nc2c1CCC2 | i
CCc1ccc(C2CC(=O)Nc3c2cnn3-c2nc3ccccc3s2)cc1 (stereo not drawn) | i
CCc1ccc(NC(=O)Nc2cc(C(=O)NCc3ccc(C)cc3)ccc2N2CCOCC2)cc1 | i
NC(N)=NC(=O)Cc1c(Cl)cccc1Cl | i
O=C(Nc1ccc(Cl)cc1)c1ccc(C2Nc3ccccc3S(=O)(=O)N2)cc1 (stereo not drawn) | i
CC(=O)Nc1sc2c(c1-c1nc3ccccc3s1)CCN(C(C)C)C2 | i
CN1C(=O)c2ccccc2Sc2cc(-c3noc(CN4C(=O)COc5ccccc54)n3)ccc21 | i
CC(C)OC(=O)CCC/C=C\C[C@@H]1[C@@H](/C=C/[C@H](O)CCc2ccccc2)[C@H](O)C[C@@H]1O | +
COC(=O)[C@@H](N)CSC/C=C(\C)CC/C=C(\C)CCC=C(C)C | i
Nc1nc(Cl)nc2c1ncn2[C@@H]1O[C@H](CO)[C@@H](O)[C@@H]1F | +!
CN1CCCC1CCOC(C)(c1ccccc1)c1ccc(Cl)cc1 (stereo not drawn) | +
O=C(Nc1ccccc1)c1cnc2sc3c(n2c1=O)CCCC3 | i
Cc1cc(Br)cc2c1N(CCCOc1ccccc1)C(=O)C2=O | i
Cc1nn(-c2cc(N3CCCC3)ncn2)c(C)c1CCC(=O)NC1CCCCC1 | i
CCCOc1ccc(C2CC(=O)Nc3c2c(C)nn3-c2ccc3nnc(C)n3n2)cc1OC (stereo not drawn) | i
Cc1nc(CN2C(=O)COc3ccc(S(=O)(=O)N4CCCCC4)cc32)no1 | i
Cc1noc(C)c1C1CCCN1C(=O)c1cc(C2CC2)on1 (stereo not drawn) | +
O=S(=O)(c1ccc2c(c1)OCCO2)N1CCn2cccc2C1c1ccc(F)cc1 (stereo not drawn) | i
SMILES | Choline anaer gr
CCCCC/C=C\C/C=C\CCCCCCCC(=O)O | i
CN(C)CCCn1cc(C2=C(c3c[nH]c4ccccc34)C(=O)NC2=O)c2ccccc21 | +!
O=C(CSc1nccn2nc(-c3ccccc3)cc12)Nc1ccc(Br)cc1F | i
Cc1ccc(S(=O)(=O)C=CC#N)cc1 | i
CCN1CCc2nc(NC(=O)c3ccc(S(=O)(=O)N4CCc5ccccc5C4)cc3)sc2C1 | +
CN(C)CCC=C1c2ccccc2Sc2ccc(Cl)cc21 | +
Cn1cc(S(=O)(=O)N2CCOCC2)cc1C(=O)Nc1ccccc1 | i
CCCn1c(=O)c2ccccc2n2c(=O)n(CC(=O)Nc3ccc4c(c3)OCCO4)nc12 | i
O=C(CN1CCN(Cc2ccccc2)C(=O)C1=O)Nc1nc2ccccc2s1 | i
O=C(NC1CCCC1)N1CCCC1c1ccc(Cl)cc1 (stereo not drawn) | i
CCOC(=O)c1nc2ccccc2n(C)c1=O | i
CCOc1ccc(NS(=O)(=O)c2cc(C(=O)Nc3ccc(C)cc3)n[nH]2)cc1 | i
CCCN1CCN(C(=O)c2cc3sc(C)c(CN4CCCCC4)c3[nH]2)CC1 | i
O=C(CSc1nnc(-c2ccncc2)o1)Nc1ccc2c(c1)OCO2 | +
CCc1cc(Cl)c(OC)c(C(=O)NCC2CCCN2CC)c1O (stereo not drawn) | i
O=c1[nH]cnc2c1ncn2C1O[C@H](CO)[C@@H](O)[C@H]1O (stereo partly drawn) | i
Cc1sc2cc(C(=O)N3CCC4(CC3)OCCO4)[nH]c2c1CN1CCCCC1 | i
CCOc1ccccc1NC(=O)N(C)CCc1noc(COc2ccc(Cl)cc2)n1 | i
O=C(O)c1cnc(N2CCC(Cc3ccccc3)CC2)c(NS(=O)(=O)c2ccc(F)c(F)c2)c1 | i
Cc1[nH]nc2c1C(c1ccc3c(c1)OCO3)CC(=O)N2 (stereo not drawn) | i
O=S(=O)(c1ccccc1)N1CCCC1c1ccc(Cl)cc1 (stereo not drawn) | i
COc1cc(CC2C(=O)Nc3ccccc32)cc(Cl)c1OC (stereo not drawn) | i
O=C(Nc1ccc2c(c1)OCCO2)c1ccc(Nc2cc(-c3ccccc3)ncn2)cc1 | i
CN(C)c1ccc(NC(=O)c2ccc(Br)cc2)c(C(=O)O)c1 | i
CCCCC/C=C\C/C=C\C/C=C\CCCCC(=O)O | +
Cc1c(N2CCN(C(=O)c3cc4ccccc4[nH]3)CC2)c(=O)n(C)c(=O)n1C | i
CCCCC(=O)Nc1cnc(N2CCN(c3cc(C)ccc3C)CC2)c(C(=O)O)c1 | i
Cc1onc(-c2c(F)cccc2Cl)c1C(=O)N[C@@H]1C(=O)N2C(C(=O)O)C(C)(C)S[C@H]12 (stereo partly drawn) | i
